Bioassay records deposited in PubChem by Center for Chemical Genomics, University of Michigan.
Dicer inh – human Dicer pre-microRNA cleavage inhibition | z-score at 25 µM | Q9UPY3 | cat-ELCCA pre-miR-21 Dicer processing, chemiluminescence; hits give high values | actives 6% (n = 47,000); in the data active means z-score above about 3, passing the limit was not always enough;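 further: plate controls were vehicle for no effect and no enzyme for full effect; higher signal means more uncleaved substrate so more Dicer inhibition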
* = called active by the depositor. The full list was thinned out, with hits kept by preference.

SMILES	Dicer inh
Clc1ccc(N2CCN(C3=Cc4ccccc4C3)CC2)cc1	2.2
Cn1c(=O)n(CC(=O)O)c(=O)c2c1nc1n2CCCN1c1ccc(Cl)cc1	3*
CC(=O)c1ccc(C#CC(C)(C)O)s1	-0.68
Cc1cc(NS(=O)(=O)c2ccc(F)c(Cl)c2)no1	0.36
COc1ccc(OC)c(C2Nc3c(C)cccc3-c3cc(C)nn32)c1 (stereo not given)	-1.3
Cc1cc(F)ccc1S(=O)(=O)Nc1ccc2oc3c(c2c1)CC(C)CC3 (stereo not given)	6.6*
CCC(=O)N/N=C(\C)c1ccc(Oc2ccccc2)cc1	-0.46
O=C1/C(=C\c2ccccc2Cl)C(c2ccccc2)Oc2ccccc21 (stereo not given)	0.21
Cn1nc(-c2ccc(Cl)cc2)cc1NS(=O)(=O)c1ccc(F)cc1	0.12
O=C(NCc1nc(-c2ccc(C(F)(F)F)cc2)no1)c1ccccc1C(F)(F)F	1
O=C(Nc1ccc(C2CCCCC2)cc1)C(=S)NCc1ccccc1	1.6
O=C(NC(Cc1c[nH]c2ccccc12)C(=O)NC1CCCCC1)Oc1ccccc1 (stereo not given)	2
C=CCN1C(=O)C2(/C(=C(/O)c3ccc(C)c(F)c3)C(=O)C(=O)N2CCN(C)C)c2ccccc21 (stereo not given)	0.78
COC(=O)C1CCC(=O)C(C(=O)OC)C1 (stereo not given)	0.56
CCN1C(=O)C2(/C(=C(/O)c3ccc(C)c(F)c3)C(=O)C(=O)N2CCOC)c2ccccc21 (stereo not given)	8.7*
O=C(Nc1ccc(Cl)cc1)Nc1nc(-c2cc(Cl)c(Cl)s2)cs1	1.5
O=c1c(N2CCN(S(=O)(=O)c3ccccc3)CC2)coc2ccccc12	0.15
CC1=C(C(=O)OC2CCCCC2)C(c2coc3ccc(C)cc3c2=O)C2=C(CCCC2=O)N1 (stereo not given)	3.2*
Cc1ccc(C(=O)Nc2cnc3sc4ccccc4n3c2=O)cc1	-0.84
COc1ccc(C2/C(=C(\O)c3ccc(F)cc3)C(=O)C(=O)N2c2nnc(C)s2)cc1OC (stereo not given)	1.7
CCOC(=O)c1cnc(Nc2ccc(OC(F)(F)F)cc2)nc1C(F)(F)F	-0.47
Nc1ncnc2c1ncn2CCc1ccccc1	-0.86
CCOC(=O)c1nnn(-c2ccc(F)c(Cl)c2)c1NC(=O)c1cccs1	-0.17
CC(=O)Nc1ccc2c(c1)[n+](C)c(C)n2-c1ccccc1	0.47
CCOC(=O)C1=C(C)NC2=C(C(=O)CCC2)C1c1ccccc1N1CCC(C(=O)OCC)CC1 (stereo not given)	-0.16
SMILES	Dicer inh
CCOC(=O)/C(C#N)=C1/C(=O)Nc2ccc(Br)cc21	-4.9
O=C(Cn1cc(C(=O)C2CCCCC2)c2ccccc21)NC1CCCCC1	0.92
CSc1sc(Br)c2c1/C(=N/OC(=O)c1ccccc1Cl)CC(C)(C)C2	-0.22
Cc1ccc(Sc2ncccc2C2=N/C(=C\N(C)C)C(=O)O2)cc1	-0.39
Cc1ccsc1/C=C/NC(=O)Nc1ccc(F)cc1F	-0.14
Cc1ccc(-n2nnnc2-c2c[nH]c3cc(Cl)ccc23)cc1	0.32
O=C(CSc1ccccn1)N1CCc2ccccc2C1	-1.2
Clc1ccccc1/C=N/Nc1nc(-c2ccccc2)cs1	0.16
O=C1c2c(O)ccc(O)c2C(=O)c2c(NCCNCCO)ccc(NCCNCCO)c21	21*
CCOc1cc(C2Nc3ccccc3-c3nc4ccccc4n32)ccc1O (stereo not given)	1.4
CN(C)c1ccc(N2C(=O)CC(Sc3ncccc3C(=O)O)C2=O)cc1 (stereo not given)	-0.2
FC(F)(F)c1cc(-c2nc(CSc3ncccn3)no2)cc(C(F)(F)F)c1	0.79
Cc1onc(-c2ccccc2)c1C(=O)OCC(=O)c1ccccc1	2
CN(C)S(=O)(=O)N(CC(=O)Nc1ccc(Br)c(Cl)c1)c1ccccc1	2.3
S=C(N/N=C/c1ccccc1)Nc1ccccc1	13
COc1ccc(OC)c(C2SCCN2S(=O)(=O)c2ccc(C)cc2)c1 (stereo not given)	-0.82
CC(C)(C)OC(=O)CCNC(=O)Nc1cccc2ccccc12	0.29
Nc1ccc(Oc2ccc(F)cc2F)nc1	-0.45
COCCOC(=O)C1=C(C)Nc2nc3ccccc3n2C1c1ccc(Cl)cc1 (stereo not given)	0.02
COc1cc(C(Nc2cc(C)ccn2)c2ccc3cccnc3c2O)ccc1O (stereo not given)	11*
Cc1csc2c(N3CCOCC3)ncnc12	-0.09
Cc1nc(C(F)(F)F)ccc1C(=O)O	0.22
Cc1ccc(NC(=O)c2ccccc2N)c(N)c1	-1.7
Nc1ncnc2nc(SCc3ccc4nsnc4c3)[nH]c12	-2
CCC(C)OC(=O)C(C)Oc1ccc2c(=O)c(Oc3ccccc3Cl)coc2c1 (stereo not given)	-0.01
SMILES	Dicer inh
OC(CN1CCCC1)Cn1c2ccc(Cl)cc2c2cc(Cl)ccc21 (stereo not given)	0.68
Cc1onc(-c2ccccc2)c1-c1csc(Nc2ccc(Cl)cc2)n1	1
CCCCOC(=O)n1c(=O)oc2ccccc21	6.6*
CC(C)(C)c1oncc1C(=O)Oc1ccc([N+](=O)[O-])cc1	-0.65
CCCNS(=O)(=O)c1ccc(OC)c(-c2nnc3c4ccccc4c(C)nn23)c1	0.63
CC1=CC(C)(C)N(C(=O)Nc2ccccc2)c2ccccc21	3.5*
CC1(C(=O)O)C2C=CC3(CN(c4ccccc4)C(=O)C31)O2 (stereo not given)	5.3*
Cc1ccc([N+](=O)[O-])cc1S(=O)(=O)Nc1ccc2c(c1)OCO2	-0.63
O=C(NCCNc1ncc(C(F)(F)F)cc1Cl)C(F)(F)Sc1ccccc1	5*
CC1(C)NC(=O)N(Cc2ccccc2)C1=O	-0.41
COc1cccc(Cn2c(-c3nonc3N)nc3ccccc32)c1	4.2*
Oc1ccccc1C1=NN2C(C1)c1ccccc1OC2c1cccnc1 (stereo not given)	12*
Oc1ccccc1/C=N/NC(=S)NCCc1ccccc1	12
O=C(CN1C(=O)c2ccccc2S1(=O)=O)NC(c1ccccc1)c1ccccc1	0.85
CSc1nc2ccccc2n1CCOc1ccccc1	-1.9
CC(C)(C)c1ccc(OC(=O)c2ccco2)cc1	0.7
CC(C)(C)NC(=S)N/N=C/c1ncc(C(F)(F)F)cc1Sc1ccc(Cl)cc1	-0.75
N/C(=N\NC(=O)c1cccs1)c1ccc(C(F)(F)F)cn1	-1.4
FC(F)(F)c1cc(/C=C/c2noc(C(F)(F)F)n2)cc(C(F)(F)F)c1	0.29
COC(=O)c1ccc(C(F)(F)C(F)(F)c2ccc(C(=O)OC)cc2)cc1	0.5
COc1cccc(C(=O)OCC(=O)c2ccc(Br)cc2)c1	5.9*
CN(C)CCCN1C(=O)C(O)=C(C(=O)c2cccs2)C1c1ccccc1F (stereo not given)	-1.8
Cc1c(C(=O)O/N=C(\N)c2ccc(C(C)(C)C)cc2)sc2cc(C(C)(C)C)sc12	-0.55
CCC1C(=O)C(C)(C)C(=O)OC1c1ccc(Cl)cc1 (stereo not given)	-0.59
Cc1cc2n(n1)C(c1cccc(Cl)c1)Nc1c(C)cccc1-2 (stereo not given)	6.2*
SMILES	Dicer inh
COc1ccc(O)c(C2=NN3C(C2)c2ccccc2OC3c2ccc(OC)c(OC)c2)c1 (stereo not given)	6*
CC1(C)CC(=O)C2=C(C1)Nc1cc3c(cc1C2c1ccc(F)cc1)OCO3 (stereo not given)	1.8
CCOc1ccc(C(=O)Cn2c(C)[n+](C)c3ccccc32)cc1	-1.2
COc1cccc(C2Oc3c(OC)cccc3C3CC(c4cc(OC)ccc4O)=NN32)c1 (stereo not given)	2.6
CC(C)(C)c1ccc(-c2nc(NC(=O)CSc3nnc4ccccn34)ns2)cc1	3*
N#Cc1cc2c(nc1SCC(N)=O)CCCC2	0.31
CC(C)(C)c1nc2sc3c(c2c(=O)[nH]1)CCCC3	5.3*
CC1CC(=O)Nc2ccccc2N1C(=O)c1cccc(Cl)c1 (stereo not given)	-1.5
O=C1C2C3c4ccccc4C(c4ccccc43)C2C(=O)N1c1ccncc1 (stereo not given)	0.19
N#Cc1ccc(-c2ccccc2)nc1SCC(=O)OCc1ccccc1	0.53
O=C(O)c1cccc2c1NC(c1ccc(Br)cc1)C1CC=CC21 (stereo not given)	-0.72
Cc1nc2c(s1)c(C)nn2-c1ccccc1	0.81
O=C(CC1(O)C(=O)Nc2ccccc21)c1ccc(C2CCCCC2)cc1 (stereo not given)	4.2*
S=c1[nH]nc2nc3c4ccccc4c4ccccc4c3nn12	4.9*
CCOC(=O)c1c(C)sc2c1Nc1cc(Cl)ccc1S2	1.3
